{"source": "PubChem BioAssay (NCI)", "note": "This is part of a sample that, as a whole, favours compounds with a hit. Of some 83,000 tested, about 20% had one in any assay.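 48-hour exposure, single concentration, 96-well plates; percent growth endpoint where 0 means no net growth. Active: below 10.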 A number with no mark means an inactive call. The source made the active and inactive calls.", "data": [{"tested_on": "SF-539 CNS", "experiment": "NCI-60 one-dose screen, 48 h (100 = growth as untreated, 0 = no growth, -100 = all killed)", "conditions": "10 µM unless noted", "values": [{"smiles": "COc1cc(/C=C\\c2cc(OC)c(OC)c(OC)c2)cc(N/C=C\\C(=O)c2cc(OC)c(OC)c(OC)c2)c1OC", "growth": "-9.74% (active)"}, {"smiles": "N#C[S-].[Au+].c1ccc(CN2[CH-]N(Cc3ccccc3)C(c3ccccc3)=C2c2ccccc2)cc1", "growth": "22.9%"}, {"smiles": "O=[N+]([O-])c1ccc(OP(=O)(CCl)N(CCCl)CCCl)cc1", "note": "(configuration not stated)", "growth": "105%"}, {"smiles": "O=C1CC2(CC3(Cl)C(Cl)=C(Cl)C2(Cl)C3(Cl)Cl)C(=O)O1", "note": "(configuration not stated)", "growth": "114%"}, {"smiles": "COc1cc2c(cc1OCCCCCn1c(-c3ccco3)nc3ccccc31)N=C[C@@H]1CCCN1C2=O", "growth": "1.5% (active)"}, {"smiles": "O=C(O)c1ccc([S-])cc1.[Au+].c1ccc(CN2[CH-]N(Cc3ccccc3)C(c3ccccc3)=C2c2ccccc2)cc1", "growth": "-1.4% (active)"}, {"smiles": "COc1cc2c(cc1OCCCCn1c(-c3cccs3)nc3ccccc31)N=C[C@@H]1CCCN1C2=O", "growth": "-25.3% (active)"}, {"smiles": "COc1ccc(/C=C\\c2cc(OC)c(OC)c(OC)c2)cc1OCC(=O)Nc1nc2ccc(F)cc2s1", "growth": "26.7%"}, {"smiles": "O=C(Nc1ccc([N+](=O)[O-])cc1)C(Cl)(Cl)Cl", "growth": "94.2%"}, {"smiles": "C[CH2][Sn]([Cl])([Cl])[CH2]C.Oc1ccccc1C=NCCN=Cc1ccccc1O", "growth": "87.9%"}, {"smiles": "C[N+]12CN3CN(CN(C3)C1)C2", "growth": "102%"}, {"smiles": "C[C@]12CC[C@@H]3c4ccc(Oc5nc(N6CC6)nc(N6CC6)n5)cc4CC[C@H]3[C@@H]1CCC2=O", "growth": "21.6%"}, {"smiles": "c1ccc(COc2ccc3[nH]cc(CCN(Cc4ccccc4)Cc4ccccc4)c3c2)cc1", "growth": "97.1%"}, {"smiles": "[Au+].[N-]=C=O.c1ccc(CN2[CH-]N(Cc3ccccc3)C(c3ccccc3)=C2c2ccccc2)cc1", "growth": "110%"}, {"smiles": "CC1=C(CCCNS(C)(=O)=O)C2=C(C)C3(CC3)[C@@](C)(O)C(=O)C2=C1", "growth": "-38.6% (active)"}, {"smiles": "CN1C(=O)N[C@H]2[C@@H]3NC(=O)c4ccc(Br)n4[C@@H]3C[C@]21O", "growth": "-59.8% (active)"}, {"smiles": "COC1OC(CO)C(O)C(O)[CH]1[Hg][O]C(C)=O", "note": "(configuration not stated)", "growth": "106%"}, {"smiles": "OCc1ccc2c(c1)OCO2", "growth": "96.1%"}, {"smiles": "Nc1nnnc2nc[nH]c12", "growth": "14.3%"}, {"smiles": "CC1CCCC(C[N+](C)(C)C)C1=O", "note": "(configuration not stated)", "growth": "94.2%"}, {"smiles": "CNC(=O)Oc1cccc(C(F)(F)F)c1", "growth": "122%"}, {"smiles": "COc1cc2c(cc1OCCCn1c(-c3ccccn3)nc3ccccc31)N=C[C@@H]1CCCN1C2=O", "growth": "14.3%"}, {"smiles": "CCCCCCCOC(C(=O)OCCN(CC)CC)(c1ccccc1)c1ccccc1", "growth": "96.9%"}, {"smiles": "CC(=O)OCC1O[C@@H]([S-])C(OC(C)=O)[C@H](OC(C)=O)[C@@H]1OC(C)=O.[Au+].c1ccc(CN2[CH-]N(Cc3ccccc3)C(c3ccccc3)=C2c2ccccc2)cc1", "growth": "70.7%"}, {"smiles": "CC(CC1CCCCC1)NCc1ccccc1", "note": "(configuration not stated)", "growth": "103%"}, {"smiles": "COc1ccc(/C=C\\c2cc(OC)c(OC)c(OC)c2)cc1OCC(=O)Nc1nc2ccc(C(F)(F)F)cc2s1", "growth": "-18.6% (active)"}, {"smiles": "O=C1CCC2(O)[C@@H]3Cc4ccc(O)c5c4[C@]2(CCN3Cc2ccoc2)C1O5", "note": "(some centres not stated)", "growth": "97.8%"}, {"smiles": "C/C(=C\\c1cc(C(F)(F)F)nn1CCNC(=O)OC(C)(C)C)[C@@H]1C[C@@H]2O[C@]2(C)CCC[C@H](C)[C@H](O)[C@@H](C)C(=O)C(C)(C)[C@@H](O)CC(=O)O1", "growth": "57.5%"}, {"smiles": "CC(C)CCC(=O)O[C@H]1CC[C@H]2[C@@H]3CCC4=CC(=O)CC[C@]4(C)[C@H]3CC[C@]12C", "growth": "96%"}, {"smiles": "ClCCN(CCCl)Cc1ccc(Nc2ccnc3cc(Cl)ccc23)cc1", "growth": "-20.2% (active)"}, {"smiles": "COc1cc(NC(C)CCCNC2CN3CCC2CC3)c2ncccc2c1", "note": "(configuration not stated)", "growth": "82.3%"}, {"smiles": "CCN(CC)CCOC(=O)C(OC(C)C)(c1ccccc1)c1ccccc1", "growth": "111%"}, {"smiles": "CCC1(C(C)C)C(=O)NC(=S)NC1=O", "growth": "94.3%"}, {"smiles": "CC[C@]12C=CCN3CC[C@]4(C(=C(C(=O)OC)C1)Nc1cc(OC)c(OC(C)=O)cc14)[C@@H]32", "growth": "11.2%"}]}, {"tested_on": "UACC-257 melanoma", "experiment": "NCI-60 one-dose screen, 48 h (100 = growth as untreated, 0 = no growth, -100 = all killed)", "conditions": "10 µM unless noted", "values": [{"smiles": "COc1cc(/C=C\\c2cc(OC)c(OC)c(OC)c2)cc(N/C=C\\C(=O)c2cc(OC)c(OC)c(OC)c2)c1OC", "growth": "68.1%"}, {"smiles": "N#C[S-].[Au+].c1ccc(CN2[CH-]N(Cc3ccccc3)C(c3ccccc3)=C2c2ccccc2)cc1", "growth": "-9.77% (active)"}, {"smiles": "O=[N+]([O-])c1ccc(OP(=O)(CCl)N(CCCl)CCCl)cc1", "note": "(configuration not stated)", "growth": "99.9%"}, {"smiles": "O=C1CC2(CC3(Cl)C(Cl)=C(Cl)C2(Cl)C3(Cl)Cl)C(=O)O1", "note": "(configuration not stated)", "growth": "107%"}, {"smiles": "O=C(O)c1ccc([S-])cc1.[Au+].c1ccc(CN2[CH-]N(Cc3ccccc3)C(c3ccccc3)=C2c2ccccc2)cc1", "growth": "-19.1% (active)"}, {"smiles": "N#C[Se]Cc1cc(-c2ccccc2)n(-c2ccc(S(N)(=O)=O)cc2)n1", "growth": "-70.2% (active)"}, {"smiles": "COc1ccc(/C=C\\c2cc(OC)c(OC)c(OC)c2)cc1OCC(=O)Nc1nc2ccc(F)cc2s1", "growth": "51%"}, {"smiles": "O=C(Nc1ccc([N+](=O)[O-])cc1)C(Cl)(Cl)Cl", "growth": "96.7%"}, {"smiles": "C[CH2][Sn]([Cl])([Cl])[CH2]C.Oc1ccccc1C=NCCN=Cc1ccccc1O", "growth": "94.1%"}, {"smiles": "C[C@]12CC[C@@H]3c4ccc(Oc5nc(N6CC6)nc(N6CC6)n5)cc4CC[C@H]3[C@@H]1CCC2=O", "growth": "65.5%"}, {"smiles": "[Au+].[N-]=C=O.c1ccc(CN2[CH-]N(Cc3ccccc3)C(c3ccccc3)=C2c2ccccc2)cc1", "growth": "99.8%"}, {"smiles": "C[C@]12CC[C@H]3[C@@H](CC[C@]4(O)C[C@@H](O[C@@H]5O[C@H](CO)[C@@H](O[C@@H]6OC[C@@H](O)[C@H](O)[C@H]6O)[C@H](O)[C@H]5O)CC[C@]34C=O)[C@@]1(O)CC[C@@H]2C1=CC(=O)OC1", "growth": "-3.23% (active)"}, {"smiles": "CC1CCCC(C[N+](C)(C)C)C1=O", "note": "(configuration not stated)", "growth": "112%"}, {"smiles": "CNC(=O)Oc1cccc(C(F)(F)F)c1", "growth": "102%"}, {"smiles": "CC(=O)OCC1O[C@@H]([S-])C(OC(C)=O)[C@H](OC(C)=O)[C@@H]1OC(C)=O.[Au+].c1ccc(CN2[CH-]N(Cc3ccccc3)C(c3ccccc3)=C2c2ccccc2)cc1", "growth": "65.5%"}, {"smiles": "COc1ccc(C(=O)c2sc3nc4c(cc3c2N)N2CCC4CC2)cc1OC", "growth": "111%"}, {"smiles": "COc1ccc(/C=C\\c2cc(OC)c(OC)c(OC)c2)cc1OCC(=O)Nc1nc2ccc(C(F)(F)F)cc2s1", "growth": "50%"}, {"smiles": "O=C1CCC2(O)[C@@H]3Cc4ccc(O)c5c4[C@]2(CCN3Cc2ccoc2)C1O5", "note": "(some centres not stated)", "growth": "103%"}, {"smiles": "C/C(=C\\c1cc(C(F)(F)F)nn1CCNC(=O)OC(C)(C)C)[C@@H]1C[C@@H]2O[C@]2(C)CCC[C@H](C)[C@H](O)[C@@H](C)C(=O)C(C)(C)[C@@H](O)CC(=O)O1", "growth": "83.5%"}, {"smiles": "ClCCN(CCCl)Cc1ccc(Nc2ccnc3cc(Cl)ccc23)cc1", "growth": "56.2%"}, {"smiles": "COc1cc(NC(C)CCCNC2CN3CCC2CC3)c2ncccc2c1", "note": "(configuration not stated)", "growth": "39.9%"}, {"smiles": "C=CCCCN=C=S", "growth": "62.5%"}, {"smiles": "CCC1(C(C)C)C(=O)NC(=S)NC1=O", "growth": "92.2%"}]}]}
